Out of some 360,000 compounds screened, about 520 (0.14%) were called active. A call without a number means that no potency is given here. Not shown: some 3% with an inconclusive outcome. The sample holds actives, similar compounds and a random draw of the others, so the mix is not that of the screen. The call rests on the fitted dose curve; in most records, active means well fitted inhibition curve with a large enough effect; inconclusive means small, poorly fitted or top-dose-only effect; inactive means no such curve, though single readings can be large or run the other way.
Potency means the concentration at half of the fitted maximal effect.

Chain of Rap guanine nucleotide exchange factor 3 (Homo sapiens) (O95398 whole entry, looked up): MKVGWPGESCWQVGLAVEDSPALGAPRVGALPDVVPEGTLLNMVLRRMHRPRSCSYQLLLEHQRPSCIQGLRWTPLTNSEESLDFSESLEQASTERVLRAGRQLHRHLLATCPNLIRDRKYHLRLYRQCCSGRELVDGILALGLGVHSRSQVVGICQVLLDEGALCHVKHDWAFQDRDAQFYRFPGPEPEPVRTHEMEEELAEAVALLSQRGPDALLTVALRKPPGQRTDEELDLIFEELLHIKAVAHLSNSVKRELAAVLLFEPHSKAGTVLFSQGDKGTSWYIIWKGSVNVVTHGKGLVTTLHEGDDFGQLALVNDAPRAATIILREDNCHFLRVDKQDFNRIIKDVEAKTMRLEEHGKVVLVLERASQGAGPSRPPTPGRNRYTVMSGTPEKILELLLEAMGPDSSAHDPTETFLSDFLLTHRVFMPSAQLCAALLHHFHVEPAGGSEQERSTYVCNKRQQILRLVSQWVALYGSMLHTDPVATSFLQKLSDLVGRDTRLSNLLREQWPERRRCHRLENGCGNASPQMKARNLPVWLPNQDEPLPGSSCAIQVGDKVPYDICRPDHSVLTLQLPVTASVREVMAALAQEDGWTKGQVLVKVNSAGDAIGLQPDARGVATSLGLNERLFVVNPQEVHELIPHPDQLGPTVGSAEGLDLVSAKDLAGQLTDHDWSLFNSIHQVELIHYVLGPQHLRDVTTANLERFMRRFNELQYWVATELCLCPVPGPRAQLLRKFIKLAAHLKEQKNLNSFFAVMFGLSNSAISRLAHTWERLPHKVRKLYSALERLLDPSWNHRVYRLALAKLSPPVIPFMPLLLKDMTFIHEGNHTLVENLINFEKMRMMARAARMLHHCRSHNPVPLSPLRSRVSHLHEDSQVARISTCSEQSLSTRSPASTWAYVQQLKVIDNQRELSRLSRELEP

The target in the assay is Rap guanine nucleotide exchange factor 3 (Homo sapiens) (UniProt O95398). Briefly: qHTS for Antagonist of cAMP-regulated guanine nucleotide exchange factor 3 (EPAC1): primary screen. Further: nearly all actives have a fitted effect of over 50% in size. As to conditions: EPAC1 GEF assay, Rap1b-BODIPY-GDP exchange fluorescence; series mostly up to 115 µM. The source says:
In multi-cellular eukaryotic organisms, the effects of cAMP are transduced by two ubiquitously-expressed intracellular cAMP receptors, the classic protein kinase A/cAMP-dependent protein kinase (PKA/cAPK) and the more recently discovered exchange protein directly activated by cAMP/cAMP-regulated guanine nucleotide exchange factor (EPAC/cAMP-GEF). Both PKA and EPAC are ubiquitously expressed in all tissues, and an increase in intracellular cAMP levels will lead to the activation of both PKA and EPAC. Therefore, careful dissections of the individual role and relative contribution of EPAC and PKA within the overall cAMP signaling in various model systems are critical for further elucidating the mechanism of cAMP signaling. To date no EPAC-specific antagonists and agonist, as well as isoform-specific agonists have been reported, and developing EPAC-specific pharmacological probes to determine the physiological functions that EPAC play in the overall cAMP-mediated signaling remains a major challenge within the research field. Furthermore, identified regulators of EPAC may lead to new mechanism-based therapeutic strategies specifically targeting the EPAC / cAMP-signaling components as EPAC has been implicated to play important roles in major human pathological conditions such as diabetes, heart disease, and cancer. This qHTS will be used to screen the Molecular Libraries Small Molecule Repository (MLSMR) as a concentration-titration series using the NCGC unique quantitative screening (qHTS) platform to find inhibitors for EPAC1. In addition, this assay will also be used as a counterscreen for the EPAC2 qHTS. This fluorescent based assay is developed and validated for EPAC1 that measures exchange using EPAC effector Rap1 complex with BODIPY-GDP, a GDP analog with a tethered fluorophores. Inhibitors are identified by monitoring the change in fluorescence signal as the exchanged free BODIPY-GDP has a reduced fluorescence compared to Rap1-bound BODIPY-GDP. Decrease in signal (inhibition) is the desired outcome for the EPAC1 antagonist while no activity in this assay is desired for the EPAC2 antagonist counterscreen. de Rooij, J., Zwartkruis, F. J., Verheijen, M. H., Cool, R. H., Nijman, S. M., Wittinghofer, A., and Bos, J.L. (1998) Nature 396, 474-477 [2] Kawasaki, H., Springett, G. M., Mochizuki, N., Toki, S., Nakaya, M., Matsuda, M., Housman, D. E., and Graybiel, A. M. (1998) Science 282, 2275-2279 NIH Chemical Genomics Center [NCGC] NIH Molecular Libraries Probe Centers Network [MLPCN] MLPCN Grant: NS066510 Assay Submitter (PI): Xiaodong Cheng, The University of Texas, Medical Branch
Briefly, three uL of reagents (100 nM EPAC1, 250 nM RAP1B-BODIPY-GDP, 50 uM GDP) were dispensed into a 1536-well Greiner black solid-bottom medium binding assay plate. Controls and test compounds (23 nL) were transferred to the plate via a Kalypsys pin tool equipped with a 1536-pin array. The plates were centrifuged at 1,000 rpm for 15 seconds followed by 5 minute incubation at room temperature. The assay plates were read at 5 minute intervals for 30 minutes in the ViewLux plate reader using 480nm excitation and 540nm emission filters. The results were normalized to the […] positive control ATA and DMSO.
For orientation: Quantitative high-throughput screening tests each substance at several concentrations.
`COc1ccc(C(c2nnnn2C2CCCC2)N2CCN(C/C=C/c3ccccc3)CC2)cc1` (configuration not stated): the Potency entry is “inactive”.

As for `CCc1c(-c2ccc(F)cc2)ncn1Cc1cccc(-c2ccccc2)c1`, the Potency result was “inactive”.

Turning to `COC(=O)C1=CN(c2c(C)cc(C)cc2C)C(N)=C(C#N)C1c1cccc(F)c1` (configuration not stated), the Potency entry was “inactive”.

As for `CC(C)C[C@@H]1COc2cc(N3CCC[C@@H]3CO)ccc2S(=O)(=O)N1`, the Potency entry was “inactive”.

Regarding `CC(C)(O)C1=C[N+](=O)CC=C1`, the Potency result is “inactive”.

On to `CN(C)C1CN(Cc2cn(Cc3ccccc3)nn2)S(=O)(=O)C1` (configuration not stated), for which the Potency entry was “inactive”.

For `C#CCNC(=O)C[C@@H]1C[C@@]2(C(=O)OCC)CCCC=C2N(Cc2ccco2)C1=O`, the Potency result is “inactive”.

As to `COC(=O)[C@]12CCCCC=C1N(Cc1cccc3ccccc13)C(=O)[C@H](CC(=O)N1CCOCC1)C2`, the Potency entry is “inactive”.

In the case of `CCCCCNC(=O)C1C(=O)Nc2ccccc2C(=O)N1C(C)(C)C` (configuration not stated), the Potency result was “inactive”.

Turning to `CC(=O)N1Cc2cc(C(=O)NCc3cccc(F)c3)nc(-c3cccc(C4=CCCCC4)c3)c2[C@H]1CCO`, the Potency result is “inactive”.

Turning to `COCCNC(=O)c1cc2c(Br)ccc(Br)c2nc1N`, the Potency entry is “inactive”.

For `CCc1oc(-c2ccc(OC)cc2)c(C(=O)OCCCCCO)c1C(C)OCCO` (configuration not stated), the Potency entry was “inactive”.

Regarding `CN(Cc1cn(Cc2ccc(C(F)(F)F)cc2)nn1)C1CN(Cc2cn(Cc3ccc(C(F)(F)F)cc3)nn2)S(=O)(=O)C1` (configuration not stated), the Potency entry was “inactive”.

With `CCOC(=O)[C@]12CCCC=C1N(CCC1=CCCCC1)C(=O)[C@H](CC(=O)N1CCCCC1)C2`, the Potency result is “inactive”.

As for `CCOC(=O)[C@]12CCCC=C1N(Cc1ccc3c(c1)OCO3)C(=O)[C@H](CC(=O)N1CCN(C(=O)c3ccco3)CC1)C2`, the Potency entry is “inactive”.

Take `CC[C@@H]1CC2=C(C(=O)OC(C)(C)O2)[C@@H](CC)O1`: the Potency entry is “inactive”.

Regarding `O=C(Nc1ccc2c(c1)OCCO2)C1c2ccccc2OCC(=O)N1Cc1ccccn1` (configuration not stated), the Potency entry is “inactive”.

With `Fc1cccc(Cc2c(-c3ccc(Cl)cc3)nc3ccc(Cl)cn23)c1`, the Potency entry was “inactive”.

Take `CCOC(=O)[C@]12CCC=C1N(Cc1ccccc1)C(=O)[C@H](CC(=O)N1CCCC1)C2`: the Potency entry was “inactive”.

Turning to `CCCCCNC(=O)C(c1ccc(OC)cc1)n1c(=O)c(-c2ccccc2)nc2ccccc21` (configuration not stated), the Potency entry was “inactive”.

Take `C=C1C(=O)[C@]23C[C@H]1CCC2[C@@]1(C)C(C[C@@H]3O)[C@](C)(C(=O)O)CC[C@@H]1O` (some centres not stated): the Potency result was “inactive”.

For the compound `CCCCNC(=O)C[C@@H]1C[C@@]2(C(=O)OCC)CCC=C2N(Cc2ccco2)C1=O`, the Potency entry was “inactive”.

For the compound `CCNC(=O)c1cc2c(c(-c3cccc(-c4cncnc4)c3)n1)[C@H](CCO)N(C(C)=O)C2`, the Potency result is “inactive”.

Take `CC(C)C[C@@H]1Cc2[nH][nH]c(=O)c2[C@H](CCc2ccccc2)O1`: the Potency entry is “inactive”.

Take `CCOc1ccc(CCN2C(=O)C(=O)N([C@@H](Cc3ccc(O)cc3)CN3CCC[C@H]3CN3C(=O)C(=O)NC[C@@H]3CC(C)C)C[C@@H]2Cc2ccccc2)cc1`: the Potency entry is “inactive”.

`C#CCOCCOCCOCCNc1nc(N2CCN(C(=O)[C@H](CO)n3cc([C@@H](N)C(C)C)nn3)CC2)nc(N2CCN(C(=O)[C@H](CCC(=O)O)n3cc([C@@H](N)[C@H](C)CC)nn3)CC2)n1`: the Potency entry was “inactive”.

For the compound `Cc1ccc(S(=O)(=O)N2[C@@H](Cc3ccccc3)CO[C@H]2CC(=O)OCc2ccccc2)cc1`, the Potency result is “inactive”.

As for `Cc1ccc(S(=O)(=O)N[C@H]2CCC[C@@H]2O)cc1`, the Potency result is “inactive”.

For `CCOC(=O)C1C(C)C(C(C)(C)C)N(S(=O)(=O)c2ccc(C)cc2)C1c1ccccc1` (configuration not stated), the Potency result is “inactive”.

For `O=C(NCc1ccccc1)C(c1ccc(F)cc1)N1CCN(C(=O)C2CCCO2)CC1` (configuration not stated), the Potency result is “inactive”.

For `C#CCOCCOCCOCCNc1nc(N2CCN(C(=O)C([C@@H](C)O)n3cc([C@@H](N)CCCCN)nn3)CC2)nc(N2CCN(C(=O)[C@H](CCCCN)n3cc(CN)nn3)CC2)n1` (some centres not stated), the Potency result is “inactive”.

For the compound `CN1OC[C@@H]2CN(S(=O)(=O)c3cccc4ccccc34)[C@H](c3ccc(N4CCCCC4)cc3)C[C@@H]21`, the Potency result is “inactive”.

As to `CC1=C(C(=O)N(C(C)C)C(C)C)CC(CC(=O)NCCCCc2ccccc2)C(=O)N1CCC1=CCCCC1` (configuration not stated), the Potency entry was “inactive”.

Turning to `Cc1c(C(=O)OCC(=O)N2CCCC2=O)oc2ccccc12`, the Potency was 79.4 µM (active).

Turning to `CCCCCn1nnnc1C1c2ccccc2C(=O)N1Cc1ccco1` (configuration not stated), the Potency entry is “inactive”.

In the case of `COc1ccc(C2=NN(c3nc4ccccc4s3)C(=O)C2)cc1`, the Potency was 79.4 µM (active).

With `CCOC(=O)[C@]12CCCC=C1N(Cc1ccc3c(c1)OCO3)C(=O)[C@H](CC(=O)NCc1cccs1)C2`, the Potency entry was “inactive”.

(Values after PubChem BioAssay AID720709 (National Center for Advancing Translational Sciences (NCATS), 2013).)
